HPGD inh – qHTS Assay for Inhibitors of HPGD (15-Hydroxyprostaglandin Dehydrogenase); 15-hydroxyprostaglandin dehydrogenase [NAD(+)] (Homo sapiens), P15428; purified HPGD, NADH fluorescence kinetic, PGE2 substrate; Potency, µM, most hits filed as inhibitors; hit rate 4.3% among 150,000; AID 894, 2007
Target sequence (P15428 whole entry, looked up): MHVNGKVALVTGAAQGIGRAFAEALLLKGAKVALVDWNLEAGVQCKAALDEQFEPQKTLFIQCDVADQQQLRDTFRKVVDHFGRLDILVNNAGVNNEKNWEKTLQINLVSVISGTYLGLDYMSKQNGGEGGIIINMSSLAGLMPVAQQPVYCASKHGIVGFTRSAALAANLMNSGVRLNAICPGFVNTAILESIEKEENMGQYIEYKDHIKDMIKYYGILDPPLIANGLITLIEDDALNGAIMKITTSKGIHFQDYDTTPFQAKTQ
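NADH formation kinetics: reaction with 30 uM PGE2 and 1 mM NAD+ (final), 20 nM enzyme, Tris-HCl pH 8 with Tween 20, after 15 min compound preincubation at room temperature. Fluorescence change, last versus first of five reads.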
IMPase inh – qHTS Assay for Identifying the Cell-Membrane Permeable IMPase Inhibitors; CHO-M1 cells, IP1 accumulation, HTRF TR-FRET ratio; inhibition (IP1 accumulation), % at 46.1 µM; 120,000 tested, under 10 active; active = well fitted curve in the direction sought with a large enough effect in the signal ratio, not every such curve was filed as active; inconclusive = small, poorly fitted or top-dose-only effect, or a change in a side signal; inactive = no such curve, though single readings can be large or run the other way; the % refers to the signal ratio;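 also: cells stimulated with carbachol in lithium chloride buffer; higher means more IMPase inhibition seen as more IP1 and lower FRET ratio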
Target sequence (P97697 whole entry, looked up): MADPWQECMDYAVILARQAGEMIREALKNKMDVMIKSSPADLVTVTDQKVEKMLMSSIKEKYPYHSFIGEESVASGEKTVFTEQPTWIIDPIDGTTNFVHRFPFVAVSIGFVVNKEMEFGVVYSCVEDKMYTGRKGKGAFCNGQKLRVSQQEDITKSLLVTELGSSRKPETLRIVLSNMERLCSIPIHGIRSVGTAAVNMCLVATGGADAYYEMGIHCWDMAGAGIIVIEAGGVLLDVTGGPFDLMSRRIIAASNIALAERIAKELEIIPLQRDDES
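Carbachol-driven Gq signalling in CHO-M1 cells (2000/well) generates IP1. Compounds that block IMPase raise IP1 and so reduce the FRET signal from Eu-anti-IP1 and d2-IP1 after a 10 min room-temperature lysis.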
ALDH1A1 block – qHTS Assay for Inhibitors of Aldehyde Dehydrogenase 1 (ALDH1A1) | Potency, µM (top dose mostly 75.3 µM), most hits filed as inhibitors | Purified ALDH1A1, NADH fluorescence, propionaldehyde substrate | hit rate 7.3% among 220,000
Numbers stand for hits; i = inactive; ? = inconclusive; nt = no result given; [ ] = dose if it differs, or a comment. Rows were chosen to be rich in hits. Some 9% of all compounds tested hit in one or more screens of this group. Unless noted, calls follow the shape of the dose curve; as a rule, active = well fitted inhibition curve with a large enough effect (not every such curve was filed as active); inconclusive = small, poorly fitted or top-dose-only effect, or another doubt; inactive = no such curve, though single readings can be large or run the other way.

SMILES	HPGD inh	IMPase inh	ALDH1A1 block
COc1ncc2nc(-c3cn(C)c4ccccc34)c(=O)n(CCC#N)c2n1	nt	nt	i
COC(=O)c1cc(NC(=O)/C=C/c2ccccc2)ccc1O	nt	nt	i
Cc1cccc(C)c1NC(=O)CSc1nnc(-c2cccnc2)o1	nt	nt	i
O=C(COc1cccc2cccnc12)Nc1ccccc1N1CCOCC1	nt	nt	i
Cc1ccc(Nc2nnc(-c3ccc(C)c(S(=O)(=O)N4CCN(C)CC4)c3)c3ccccc23)c(C)c1	nt	i	nt
COc1cccc(C2C(C(=O)c3sc(C)nc3C)=C(O)C(=O)N2CCN2CCOCC2)c1 (stereo not given)	i	i	20µM
CC/C(=N\NC(C)=O)c1ccc(OC(F)F)cc1	nt	nt	i
CCOc1cc(C(=O)Nc2ccc(S(=O)(=O)Nc3cc(OC)nc(OC)n3)cc2)cc(OCC)c1OCC	nt	i	nt
COC(=O)C(Sc1nc(C)cc(C)c1C#N)c1ccccc1 (stereo not given)	i	i	i
CCN(CC(=O)Nc1ccc(N2CCOCC2)cc1)C(=O)c1ccc(C#N)cc1	nt	nt	i
CCOC(=O)c1c(C)oc2c1c1c(c3ccccc32)OCN(Cc2ccccn2)C1	i	i	?
COc1ccc(NCc2nnc(SCC(=O)Nc3ccc(OC)cc3)n2C)cc1	nt	nt	i
N#C/C(=C\c1ccc(-c2ccccc2[N+](=O)[O-])o1)C(=O)N1CCOCC1	nt	nt	i
C(/C=C/c1ccco1)=N/N1CCN(c2ccccc2)CC1	i	i	?
COc1ccccc1NC(=O)CSc1nnc2c(n1)[nH]c1ccccc12	nt	i	nt
N#Cc1ccc(NC(=O)CNc2cc(S(=O)(=O)N3CCOCC3)ccc2NCC2CCCO2)cc1 (stereo not given)	nt	nt	18µM
COc1ccc(-c2nnc(SCC(=O)N3CCCC(C)C3)o2)c(OC)c1 (stereo not given)	16µM	i	?
C[C@@H](C(=O)NCc1ccc(C(F)(F)F)nc1)[C@H]1C[C@]1(C)[C@H](NC(=O)OCc1ccccc1)c1ccccc1	i	nt	?
O=S(=O)(c1ccccc1)N1CCC2(CCCN(C(c3ccccc3)c3ccccc3)C2)CC1	i	nt	i
COc1ccc(-c2cc(C(=O)N3CC4(C)CC3CC(C)(C)C4)no2)cc1OC (stereo not given)	i	i	i
COc1cccc(-n2cnc3sc(C)cc3c2=O)c1	nt	nt	i
Cc1ccc(C)c(Sc2ccc(NC(=O)CCl)cc2)c1	i	nt	0.89µM
CSc1nc(NC(C)=O)nc(C)c1Cl	i	i	i
CNc1nc(-c2ccc(N(C)C)cc2)nc2ccccc12	?	nt	i
Cc1cccc(NC(=O)Cn2c(/C=C/c3ccccc3)nc3ccccc32)c1	nt	i	?
SMILES	HPGD inh	IMPase inh	ALDH1A1 block
COc1ccc(CNc2cc(C)nc3ncnn23)c(OC)c1	31.6µM	i	i
O=C(C[N+]1(CC#Cc2ccccc2)CCCCC1)c1ccc(Cl)cc1	nt	nt	22µM
CCN(CC)c1ccc(C=Nc2ccccc2C)c(O)c1	i	nt	i
Cc1cc(C)nc(N/N=C/c2ccccc2)n1	14.1µM	i	10µM
COc1ccc(NS(=O)(=O)c2ccc(O)c(C(=O)OCC(=O)N3CC(C)OC(C)C3)c2)cc1 (stereo not given)	i	i	?
Cc1ccc(C(=O)NNC(=O)CCN2C(=O)C3CCCCC3C2=O)cc1 (stereo not given)	i	nt	i
Cc1ccc(/C=C/C(=O)c2c(C)cc(C)[nH]c2=O)cc1	i	?	i
O=C(CCSCc1ccc(Cl)cc1)NC1CCCC1	17.8µM	i	i
N#Cc1c(-c2cccs2)cc(C2CC2)nc1SCC(N)=O	?	i	?
CC(=O)OC1CC(OC(C)=O)[C@]2(C)C(CC(OC(C)=O)[C@@]3(C)C4=CC(=O)OC(c5ccoc5)[C@]4(C)CCC32)C1(C)C (stereo not given in full)	i	nt	i
COc1ccc(C(=O)C(OC(=O)CNC(=O)c2ccco2)c2ccccc2)cc1 (stereo not given)	i	i	20µM
COc1cc(Nc2cc(C)nc3nc(C)nn23)cc(OC)c1OC	i	i	i
CCOc1ccc(C2C(C(=O)Nc3ccccc3C)=C(C)Nc3nnnn32)cc1 (stereo not given)	nt	i	nt
COc1ccc(-c2nc(C#N)c(NC(C)c3ccccc3)o2)cc1OC (stereo not given)	?	i[1.84 µM]	?
N#Cc1ccccc1Sc1ccccc1C(=O)OCC(=O)N1CCN(C(=O)c2ccco2)CC1	?	i	14.1µM
CCC(Oc1ccccc1)C(=O)Nc1ccsc1C(=O)OC (stereo not given)	?	nt	14µM
CCCCC[C@H](O)/C=C/[C@H]1OC(O)C[C@H](O)[C@@H]1C/C=C\CCCC(=O)O (stereo not given in full)	i	nt	i
Cc1ccc2nc(N3C(=O)C(O)=C(C(=O)c4cc5ccccc5o4)C3c3cccs3)sc2c1 (stereo not given)	i	?	20µM
COc1ccccc1[C@@H]1C(c2cccc(C)c2)=NN(c2ccccc2)[C@H]1C(=O)N1CCOC1=O	?	nt	i
Clc1ccc(-c2csc(NNC3=NCCCCC3)n2)cc1	?	i	?
CC(=O)OCCCNc1cc(Sc2nc3ccccc3s2)c2nonc2c1[N+](=O)[O-]	2.5µM	i	11µM
C=C[C@@H]1CN2CC[C@@H]1C[C@@H]2[C@@H](O)c1ccnc2ccc(OC)cc12	nt	i	nt
Cc1nc(-c2ccc(NS(C)(=O)=O)cc2)cs1	16µM	i	i
COC(=O)c1ccc(C2Nc3c(C)cc(C)cc3C3C=CCC32)cc1 (stereo not given)	nt	i	nt
O=C1COc2ccc(C(=O)c3ccccc3C(=O)O)cc2N1	i	nt	i
SMILES	HPGD inh	IMPase inh	ALDH1A1 block
CC1=NN(Cc2ccccc2)C(=O)/C1=C\c1ccc(N(C)C)cc1	i	i	14µM
Cc1cccc(NC(=O)c2onc3c2CCCC3)n1	i	nt	22.4µM
C/C(=N\NC(=O)CNc1cccc(Cl)c1C)C1CC1	nt	nt	i
COc1ccc(-c2cc(=O)c3c(O)cc(O)c(-c4cc(-c5cc(=O)c6c(O)cc(O)cc6o5)ccc4OC)c3o2)cc1	i	nt	i
CCc1ccc(CNc2ccc(O)cc2)cc1	22µM	i	7.9µM
O=C(Cn1cccc1C(=O)c1ccccc1)NCc1ccccn1	i	i	i
COc1ccc(CNC(=O)C/C(C)=N/NC(=O)Cc2ccc(OC)cc2)cc1	i	nt	i
CCOc1ccccc1Oc1c(C)oc2c(CN3CCN(CCO)CC3)c(O)ccc2c1=O	?	i	?
CCCCN(CC)CCCNC(=O)c1csc2c1CCCCC2	nt	nt	i
c1ccc(CSc2nnc(-c3ccco3)n2Cc2ccco2)cc1	i	i	?
COc1ccc(-c2csc(NNC3=NCCCCC3)n2)cc1	nt	nt	13µM
Cc1onc(C(=O)N2CCOCC2)c1[N+](=O)[O-]	nt	nt	25µM
CCOC(=O)c1c(C)oc2c1c(CN1CCN(CCO)CC1)c(O)c1ccccc12	nt	nt	0.35µM
Cc1ccc(CN2C(=O)N/C(=C\c3ccc(N4CCOCC4)cc3)C2=O)cc1	i	nt	i
O=C(CSc1nnnn1Cc1ccccc1)NCCc1ccccc1	i	i	?
CN1CCc2c(n(CC(O)CN(CCO)CCO)c3ccccc23)C1=O (stereo not given)	nt	nt	i
CC1CCCCN1C(=O)c1cc(-c2ccc(Cl)c(Cl)c2)on1 (stereo not given)	4.5µM	i	?
COc1cccc(NC(=O)CSc2nc3c(oc4ccccc43)c(=O)[nH]2)c1	16µM	nt	i
CC(=O)OCC1OC(n2cnc3c(=O)[nH]cnc32)C(OC(C)=O)C1OC(C)=O (stereo not given)	i	nt	i
